This is an account of results in the supplement of paper PMC8728848.

The full list was thinned out, with the strongest signals kept by preference.

What all share (experiment): glycan array binding signal (z-score within array); higher = stronger binding
Conditions in all cases: glycan notation: IUPAC condensed, linker removed

Test [1] has as its target Fuc(a1-2)Gal(b1-4)GlcNAc(b1-3)Gal(b1-4)GlcNAc. The method in brief: (§1)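 Glycan array data came from 3228 arrays in the Consortium for Functional Glycomics database, and only arrays with an available protein sequence were kept. Glycan names were put into IUPAC-condensed notation, and columns mapping to the same glycan were averaged. The binding signal is a within-array Z-score, averaged across arrays of one protein sequence run at different concentrations or buffers and across linkers. A negative Z-score can be read as non-binding.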

Test [2] addresses Fuc(a1-2)Gal(b1-4)GlcNAc(b1-6)GalNAc. In a few lines: as §1
In test [3] the target is Fuc(a1-2)[GalNAc(a1-3)]Gal. The method in brief:
as §1

For test [4], the target named is Fuc(a1-2)[GalNAc(a1-3)]Gal(b1-3)GalNAc(b1-3)Gal(a1-4)Gal(b1-4)Glc. In a few lines:
as §1

For test [5], the target named is Fuc(a1-2)[GalNAc(a1-3)]Gal(b1-4)[Fuc(a1-3)]GlcNAc. In a few lines:
as §1

Test [6] concerns the target Fuc(a1-3)[Gal3S(b1-4)]GlcNAc6S. In a few lines:
as §1

Test [7] addresses Gal(a1-3)Gal(b1-4)GlcNAc(b1-6)GalNAc. The method in brief: as §1
In test [8] the target is Gal(a1-3)[Gal(a1-4)]Gal(b1-4)GlcNAc. In a few lines:
as §1

Test [9] addresses Gal(b1-3)GlcNAc(a1-3)Gal(b1-4)GlcNAc. In a few lines:
as §1

The target in test [10] is Gal(b1-3)GlcNAc(b1-2)Man(a1-3)[Gal(b1-3)GlcNAc(b1-2)Man(a1-6)]Man(b1-4)GlcNAc(b1-4)GlcNAc. In a few lines: as §1
Test [11] addresses Gal(b1-3)GlcNAc(b1-2)Man(a1-3)[GlcNAc(b1-4)][Gal(b1-3)GlcNAc(b1-2)Man(a1-6)]Man(b1-4)GlcNAc(b1-4)GlcNAc. The method in brief: as §1
Test [12] has as its target Gal(b1-3)[GlcNAc(b1-6)]GalNAc. In a few lines: as §1
The next test deals with Gal(b1-4)GlcNAc(b1-2)Man. In a few lines: as §1
In test [13] the target is Gal(b1-4)GlcNAc(b1-2)Man(a1-3)Man(b1-4)GlcNAc(b1-4)GlcNAc. The method in brief: as §1
The target of test [14] is Gal(b1-4)GlcNAc(b1-2)Man(a1-3)[Man(a1-6)]Man(b1-4)GlcNAc(b1-4)GlcNAc. The method in brief: as §1
Test [15] has as its target Gal(b1-4)GlcNAc(b1-3)Gal(b1-4)GlcNAc(b1-2)[Gal(b1-4)GlcNAc(b1-3)Gal(b1-4)GlcNAc(b1-6)]Man(a1-6)[Gal(b1-4)GlcNAc(b1-3)Gal(b1-4)GlcNAc(b1-2)Man(a1-3)]Man(b1-4)GlcNAc(b1-4)GlcNAc. In a few lines: as §1
Test [16] concerns the target Gal(b1-4)GlcNAc(b1-3)Gal(b1-4)GlcNAc(b1-3)Gal(b1-4)GlcNAc(b1-3)Gal(b1-4)GlcNAc(b1-3)Gal(b1-4)GlcNAc(b1-2)Man(a1-3)[Gal(b1-4)GlcNAc(b1-3)Gal(b1-4)GlcNAc(b1-3)Gal(b1-4)GlcNAc(b1-3)Gal(b1-4)GlcNAc(b1-3)Gal(b1-4)GlcNAc(b1-2)Man(a1-6)]Man(b1-4)GlcNAc(b1-4)GlcNAc. The method in brief:
as §1

For test [17], the target named is Gal(b1-4)GlcNAc(b1-3)Gal(b1-4)GlcNAc(b1-3)Gal(b1-4)GlcNAc(b1-3)Gal(b1-4)GlcNAc(b1-3)Gal(b1-4)GlcNAc(b1-2)[Gal(b1-4)GlcNAc(b1-3)Gal(b1-4)GlcNAc(b1-3)Gal(b1-4)GlcNAc(b1-3)Gal(b1-4)GlcNAc(b1-3)Gal(b1-4)GlcNAc(b1-6)]Man(a1-6)[Gal(b1-4)GlcNAc(b1-3)Gal(b1-4)GlcNAc(b1-3)Gal(b1-4)GlcNAc(b1-3)Gal(b1-4)GlcNAc(b1-3)Gal(b1-4)GlcNAc(b1-2)Man(a1-3)]Man(b1-4)GlcNAc(b1-4)[Fuc(a1-6)]GlcNAc. In a few lines: as §1

Test [18] addresses Gal(b1-4)GlcNAc(b1-6)GalNAc. The method in brief:
as §1

The next test addresses Gal3S(b1-4)Glc. The method in brief: as §1
Another test has as its target Gal3S6S(b1-4)GlcNAc. In a few lines: as §1
In a further test the target is Gal6S(b1-4)GlcNAc6S. The method in brief:
as §1

Another test has as its target GalNAc(a1-3)GalNAc. The method in brief:
as §1

Another test deals with Glc(a1-6)Glc(a1-6)Glc. In a few lines: as §1
For test [19], the target named is GlcNAc(b1-2)Gal(b1-3)GalNAc. The method in brief:
as §1

In test [20] the target is GlcNAc(b1-2)Man(a1-3)[GlcNAc(b1-2)Man(a1-6)]Man(b1-4)GlcNAc(b1-4)[Fuc(a1-6)]GlcNAc. In a few lines:
as §1

In test [21] the target is GlcNAc(b1-2)[GlcNAc(b1-4)]Man(a1-3)[GlcNAc(b1-4)][GlcNAc(b1-2)Man(a1-6)]Man(b1-4)GlcNAc(b1-4)GlcNAc. The method in brief:
as §1

For test [22], the target named is GlcNAc(b1-3)Gal(b1-4)GlcNAc(b1-2)[GlcNAc(b1-3)Gal(b1-4)GlcNAc(b1-6)]Man(a1-6)[GlcNAc(b1-3)Gal(b1-4)GlcNAc(b1-2)Man(a1-3)]Man(b1-4)GlcNAc(b1-4)GlcNAc. In a few lines: as §1
In test [23] the target is GlcNAc(b1-3)Gal(b1-4)GlcNAc(b1-3)Gal(b1-4)GlcNAc(b1-2)[GlcNAc(b1-3)Gal(b1-4)GlcNAc(b1-3)Gal(b1-4)GlcNAc(b1-6)]Man(a1-6)[GlcNAc(b1-3)Gal(b1-4)GlcNAc(b1-3)Gal(b1-4)GlcNAc(b1-2)Man(a1-3)]Man(b1-4)GlcNAc(b1-4)[Fuc(a1-6)]GlcNAc. In a few lines: as §1
For test [24], the target named is GlcNAc(b1-3)Gal(b1-4)GlcNAc(b1-6)[Gal(b1-3)]GalNAc. The method in brief:
as §1

Test [25] addresses Neu5Ac(a2-8)Neu5Ac(a2-8)Neu5Ac(a2-8)Neu5Ac(a2-3)[GalNAc(b1-4)]Gal(b1-4)Glc. In a few lines:
as §1

In test [26] the target is Neu5Gc(a2-3)Gal(b1-3)GlcNAc. The method in brief:
as §1

B1: EULS2 M4 (Oryza sativa) (protein)
chain: MVYCRANPNYAMTARNGAVVLAPANPKDEYQHWIKDMRWSTSIKDEEGYPAFALVNKATGQAIKHSLGQSHPVRLVPYNPEVMDESVLWTESRDVGNGFRCIRMVNNIYLNFDAFHGDKYHGGVRDGTDIVLWKWCEGDSLRWKIQPYYILEQKLISEEDLNSAVDHHHHHH
Consider B1, for which the “glycan array binding signal (z-score)” value is -0.01 in test [1]; -0.469 in [2]; -0.348 in test [3]; -0.473 in [4]; -0.416 in test [5]; -0.356 in [6]. Moreover, the “glycan array binding signal (z-score)” value was 0.31 in test [7]; 7 in test [8]; -0.21 in test [9]; -0.259 in test [10]; 4.91 in test [11]; -0.511 in test [12]. Also, the “glycan array binding signal (z-score)” value with Gal(b1-4)GlcNAc(b1-2)Man was -0.202; in test [13], 2.57; in test [14] it was 7.18; in test [15], 6.97; in [16], -0.273; in [17], 4.92. Further, the “glycan array binding signal (z-score)” value in test [18] was -0.124; with Gal3S(b1-4)Glc it was 0.203; in the test with Gal3S6S(b1-4)GlcNAc, -0.485; with Gal6S(b1-4)GlcNAc6S, -0.349; with GalNAc(a1-3)GalNAc, -0.218; in the test with Glc(a1-6)Glc(a1-6)Glc, 0.287. For the same molecule, the “glycan array binding signal (z-score)” value in test [19] is -0.527; in test [20], -0.215; in test [21], -0.288; in [22] it was 0.417; in test [23], -0.364; in [24], -0.431.

B2: Cohesin-marm-DC-ASGPR (protein)
chain: LDITSHHHHHHDDLDAVRIKVDTVNAKPGDTVRIPVRFSGIPSKGIANCDFVYSYDPNVLEIIEIEPGDIIVDPNPDKSFDTAVYPDRKIIVFLFAEDSGTGAYAITKDGVFATIVAKVKEGAPNGLSVIKFVEVGGFANNDLVEQKTQFFDGGVNVGDTTEPATPTTPVTTPTTTDDLDAASSKFQRDLVTLRTDFSNFTSNTLAEIQALTSQGSSLQETIASLKAEVEGHKQELQAGASELQEHNKQKAHLGRCPHTCVCPSSFVCVPVHSEILLRVQQLVQDLNKLSCQVAILKNNATTERTCCPINWVEHQGSCYWFSRSGKTWPEAERYCQLENTHLVVINSREEQNFVQAHLGSAYTWMGLSDPEGVWKWVDGTDYSSGFQNWKPGQPDDWQGHGLGGGEDCAHFHPDGRWNDDVCQRSYHWVCEAGLTQASQDSHAS
For the molecule B2, the “glycan array binding signal (z-score)” value in test [25] was 5.27; in test [26] it was -0.264.
